The panel holds about 79,000 compounds, 15% with a hit somewhere; the sample as a whole holds those more often. Activity calls are given as the source filed them. Rule as the data show it: active = growth inhibition above about 70%; inactive = the rest.
Assay: NCI Yeast Anticancer Drug Screen. Data for the rad50 strain (AID 155);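 also: 0% = growth of vehicle-only cultures of the same strain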
Settings: S. cerevisiae rad50 strain growth inhibition; at 50.0 µM; active compounds read high
How it was run: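 Cells are treated with compound, grown, and their growth is then scored against vehicle-only cultures of the same repair-deficient yeast strain.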

| Compound | growth inhibition |
| --- | --- |
| COC(=O)C(Cl)(Cl)c1nc(NC(C)=O)[nH]c(=O)c1Cl | 0.45% (inactive) |
| O=C(Nc1ccc(F)cc1)C(=O)C(C1OC(=O)c2ccccc21)[N+](=O)[O-] (stereo not drawn) | 14.9% (inactive) |
| O=C1CC2(CCCc3sccc32)C(=O)N1 (stereo not drawn) | -11.2% (inactive) |
| Cn1c(=O)c2c(nc(CCCCCCCCc3nc4c(c(=O)n(C)c(=O)n4C)n3C)n2C)n(C)c1=O | -7.5% (inactive) |
| O=C1/C(=C\c2ccccn2)c2ccccc2N1Cc1ccccc1 | 7.6% (inactive) |
| CC12NN=NC1C(=O)NC2=O (stereo not drawn) | 0.85% (inactive) |
| CCCCC(=O)N1SC(NC(=O)OC)=Nc2ccccc21 | 61% (inactive) |
| Clc1ccc2c(c1)-c1c3c(nn1-c1ccccc1)-c1ccccc1SC3O2 (stereo not drawn) | 23.3% (inactive) |
| CC(=O)C(N)C(C)C (stereo not drawn) | 5.4% (inactive) |
| CN(C)C(=S)/N=c1\ssc(=S)n1Cc1cccs1 | -11.1% (inactive) |
| CCOC(=O)C1CC(C)CC1=O (stereo not drawn) | 5.7% (inactive) |
| N#Cc1ccc(/C=N\NC(=O)CCSCCC(=O)N/N=C/c2ccc(C#N)cc2)cc1 | 13.2% (inactive) |
| CCOC(=O)c1ccc(NC(=O)Nc2cc(C(F)(F)F)ccc2Cl)cc1 | 89.2% (active) |
| CCOC(C)C=O (stereo not drawn) | -3.85% (inactive) |
| CC(C)(C)NC(=O)C12C3C4C1C1C2C3C41C(=O)NC(C)(C)C (stereo not drawn) | -19.3% (inactive) |
| COC(=O)/C=C(\C)Nc1cccc([N+](=O)[O-])c1 | -15.2% (inactive) |
| COC(=O)C1Cc2ccccc2C1=O (stereo not drawn) | -1.75% (inactive) |
| CCC(CCCCCc1ccccc1)(C(=O)O)C(=O)O | -0.7% (inactive) |
| CC1CN=C(N(C(=O)Nc2ccc(Cl)c(Cl)c2)c2ccccc2)S1 (stereo not drawn) | -47.3% (inactive) |
| COC(=O)c1c(O)ccc(O)c1C(=O)OC | -15.7% (inactive) |
| O=C(CCCCCCCCC(=O)NCC1(c2ccccc2)CCNCC1)NCC1(c2ccccc2)CCNCC1 | -27.5% (inactive) |
| NC(=O)C(CCN1CCCCC1)c1ccccc1 (stereo not drawn) | 27.2% (inactive) |
| CC(C)(C)OC(=O)N1CC(C)(C)N2C(=O)C3(CCCO3)C12 (stereo not drawn) | -4.3% (inactive) |
| O=[N+]([O-])c1cccc(C2=NON(c3ncccn3)C3N=CC=CN23)c1 (stereo not drawn) | 11.9% (inactive) |
| O=C1NC(=O)[C@@H](OCC2CCCCC2)[C@@H]2OCC3OC(C(O)C3O)C12 (stereo partly drawn) | -33.9% (inactive) |
| O=C(NO)/C(CC(=O)c1ccccc1O)=N\O | -5.4% (inactive) |
| COc1cccc2c1N=c1c(Cl)c3c(c(Cl)c1O2)=Nc1c(OC)cccc1O3 | -17.9% (inactive) |
| CN=Cc1ccccc1O.CN=Cc1ccccc1O.[Cu+2] | 6.55% (inactive) |

Assay: NCI Yeast Anticancer Drug Screen. Data for the mec2-1 strain (AID 157)
Settings: S. cerevisiae mec2-1 strain, at 50.0 µM, active compounds read high
How it was run: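 Using mec2-1 yeast: add compound, measure growth, express inhibition versus vehicle-treated cultures.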

| Compound | growth inhibition |
| --- | --- |
| O=S1(=O)CC(N2CCOCC2)C2=C(O1)c1sc(-c3ccccc3)nc1CC2 (stereo not drawn) | -7.45% (inactive) |
| O=C(Cn1c(-c2ccccc2)cc2ccccc21)N1CCOCC1 | -32.9% (inactive) |
| CCOC(=O)/C(C(C)=O)=C1\C(=O)c2ccccc2-c2ccccc21 | 3.5% (inactive) |
| COC(=O)C1=C(C(=O)OC)C2(C3C(SC)=CC(C)(C)CC3S1)N(Cc1ccccc1)CCN2Cc1ccccc1 (stereo not drawn) | -5.25% (inactive) |
| CCCO[C@@H]1[C@@H](OC(C)=O)[C@@H](OC(C)=O)C(C)(C)/C=C/[C@H](C)C(=O)[C@@]2(OC(C)=O)C[C@@](C)(OC(C)=O)[C@H](OC(C)=O)[C@@H]2[C@H]2OC(=O)CC[C@@]12OC(=O)c1ccccc1 | -24.2% (inactive) |
| O=C(NC1=C(Cl)C(=O)c2ccccc2C1=O)C(=O)c1c(O)c2ccccc2oc1=O | 85.8% (active) |
| Clc1ccc2c(N3CCC(CCC4CCN(c5ncnc6cc(Cl)ccc56)CC4)CC3)ncnc2c1 | -21.6% (inactive) |
| Cn1cnnc1Sc1c([N+](=O)[O-])nc(-c2ccc([N+](=O)[O-])cc2)n1C | 3.15% (inactive) |
| COc1ncn(C2CC(OC(=O)c3ccc(C)cc3)C(COC(=O)c3ccc(C)cc3)O2)c(=O)n1 (stereo not drawn) | -9.1% (inactive) |
| CC(C)Cn1cnc2c(Cl)nc3ccccc3c21 | 20.4% (inactive) |
| O=c1cc(-c2ccc(F)cc2)oc2ccccc12 | -7.45% (inactive) |
| CC(=O)OCC12CCC(C)=CC1O[C@H]1[C@@H](OC(C)=O)[C@H](OC(C)=O)[C@]2(C)[C@@]12CO2 (stereo partly drawn) | -17.4% (inactive) |
| COC(=O)C(Cl)(Cl)c1nc(NC(C)=O)[nH]c(=O)c1Cl | 13.3% (inactive) |
| O=C(Nc1ccc(F)cc1)C(=O)C(C1OC(=O)c2ccccc21)[N+](=O)[O-] (stereo not drawn) | 6.15% (inactive) |
| O=C1CC2(CCCc3sccc32)C(=O)N1 (stereo not drawn) | -1.65% (inactive) |
| Cn1c(=O)c2c(nc(CCCCCCCCc3nc4c(c(=O)n(C)c(=O)n4C)n3C)n2C)n(C)c1=O | 19.9% (inactive) |
| O=C1/C(=C\c2ccccn2)c2ccccc2N1Cc1ccccc1 | 1.25% (inactive) |
| CC12NN=NC1C(=O)NC2=O (stereo not drawn) | -0.75% (inactive) |
| CCCCC(=O)N1SC(NC(=O)OC)=Nc2ccccc21 | 42.4% (inactive) |
| Clc1ccc2c(c1)-c1c3c(nn1-c1ccccc1)-c1ccccc1SC3O2 (stereo not drawn) | 10.6% (inactive) |

| Compound | growth inhibition |
| --- | --- |
| CC(=O)C(N)C(C)C (stereo not drawn) | -3.7% (inactive) |
| CN(C)C(=S)/N=c1\ssc(=S)n1Cc1cccs1 | -19.5% (inactive) |
| CCOC(=O)C1CC(C)CC1=O (stereo not drawn) | -2.6% (inactive) |
| N#Cc1ccc(/C=N\NC(=O)CCSCCC(=O)N/N=C/c2ccc(C#N)cc2)cc1 | 24.9% (inactive) |
| CCOC(=O)c1ccc(NC(=O)Nc2cc(C(F)(F)F)ccc2Cl)cc1 | 28.3% (inactive) |
| CCOC(C)C=O (stereo not drawn) | 19.1% (inactive) |
| CC(C)(C)NC(=O)C12C3C4C1C1C2C3C41C(=O)NC(C)(C)C (stereo not drawn) | -9% (inactive) |
| COC(=O)/C=C(\C)Nc1cccc([N+](=O)[O-])c1 | -0.65% (inactive) |
| COC(=O)C1Cc2ccccc2C1=O (stereo not drawn) | -13.2% (inactive) |
| CCC(CCCCCc1ccccc1)(C(=O)O)C(=O)O | 10.8% (inactive) |
| CC1CN=C(N(C(=O)Nc2ccc(Cl)c(Cl)c2)c2ccccc2)S1 (stereo not drawn) | 3.6% (inactive) |
| COC(=O)c1c(O)ccc(O)c1C(=O)OC | -18.4% (inactive) |
| O=C(CCCCCCCCC(=O)NCC1(c2ccccc2)CCNCC1)NCC1(c2ccccc2)CCNCC1 | -23.6% (inactive) |
| NC(=O)C(CCN1CCCCC1)c1ccccc1 (stereo not drawn) | -7.35% (inactive) |
| CC(C)(C)OC(=O)N1CC(C)(C)N2C(=O)C3(CCCO3)C12 (stereo not drawn) | -9.85% (inactive) |
| O=[N+]([O-])c1cccc(C2=NON(c3ncccn3)C3N=CC=CN23)c1 (stereo not drawn) | -17.7% (inactive) |
| O=C1NC(=O)[C@@H](OCC2CCCCC2)[C@@H]2OCC3OC(C(O)C3O)C12 (stereo partly drawn) | -3.1% (inactive) |
| O=C(NO)/C(CC(=O)c1ccccc1O)=N\O | -21.6% (inactive) |
| COc1cccc2c1N=c1c(Cl)c3c(c(Cl)c1O2)=Nc1c(OC)cccc1O3 | -1.45% (inactive) |
| CN=Cc1ccccc1O.CN=Cc1ccccc1O.[Cu+2] | -8.6% (inactive) |
